{
  "source": "PubChem BioAssay AID1347383",
  "about": "(Zoeller Lab, School of Medicine, Boston University, 2020)",
  "note": "Calls of active or inactive are those of the source.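 The calls were made as follows: active = cell survival after UV exposure 2 SD above solvent-only control wells at 10 µM, confirmed on one or two repeats; inactive = the rest.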",
  "data": [
    {"experiment": "cell survival after pyrene fatty acid photosensitization – ZR-82 cells, Analyticon library, screen 2, phospholipid biosynthesis inhibitor project, primary screen (AID 1347383);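 also: survival reflects blocked phospholipid synthesis cutting uptake of the phototoxic fatty acid; compound and fatty acid exposure 3 h then viability read next day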", "conditions": "ZR-82 CHO cells, pyrene-fatty acid UV killing, CellTiter Blue, at 10 µM; peroxisome-deficient CHO-K1 variant, with DGAT-1, DGAT-2 and ACAT inhibitors unless noted", "values": [
      {"molecule": "CC(C)(C)C1(O)C[C@@H]2OC(=O)C[C@@]23C(=O)O[C@@H]2OC(=O)[C@@H](O)[C@]213", "note": "(stereo partly drawn)", "outcome": "inactive"},
      {"molecule": "CC(C)C(=O)O[C@H]1[C@@H]2[C@H](C)C(=O)O[C@@H]2C[C@@H](C)[C@@H]2C=CC(=O)[C@]21C", "outcome": "inactive"},
      {"molecule": "COc1ccc2c3c([nH]c2c1)C(C)=NCC3", "outcome": "inactive [setting not given]"},
      {"molecule": "CC(=O)O[C@H]1C(=O)[C@]2(C)C(O)C[C@H]3OC[C@@]3(OC(C)=O)[C@H]2[C@H](OC(=O)c2ccccc2)[C@]2(O)C[C@H](O)C(C)=C1C2(C)C", "note": "(stereo partly drawn)", "outcome": "inactive"},
      {"molecule": "C[C@]12CC[C@H](O)CC1=CC[C@@H]1C2CC[C@]2(C)[C@@H](C3=CC(=O)OC3)CC[C@]12O", "note": "(stereo partly drawn)", "outcome": "inactive"},
      {"molecule": "C[C@@]1(C(=O)O)CC[C@]2(C)CC[C@]3(C)C4=CC(=O)c5cc(O)c(O)cc5[C@]4(C)CC[C@@]3(C)[C@@H]2C1", "outcome": "inactive"},
      {"molecule": "COc1ccc(C23C=C4C5CC6(O)CC7N(CCC57c5ccc(OC)c(OC)c5)C4(CC2NCC3)O6)cc1OC", "note": "(stereo not drawn)", "outcome": "inactive"},
      {"molecule": "C/C=C(\\C)[C@H](O)[C@H](C)/C=C(C)/C=C/C/C(C)=C/Cc1[nH]c(OC)c(OC)c(=O)c1C", "outcome": "inactive"},
      {"molecule": "C=CC(C)(C)c1cc2c(O)c3c(c(C(C)(C)C=C)c2oc1=O)OC(C)(C)C=C3", "outcome": "inactive"},
      {"molecule": "C[C@@H]1CCC2[C@@H](C)C(=O)OC3O[C@]4(C)CCC1[C@]32OO4", "note": "(stereo partly drawn)", "outcome": "inactive"},
      {"molecule": "COc1ccc(C23CCC(=O)C=C2N(C)CC3)cc1OC", "note": "(stereo not drawn)", "outcome": "inactive"},
      {"molecule": "C[C@]12CC[C@H](O[C@@H]3O[C@H](CO)[C@@H](O)[C@H](O)[C@H]3O)CC1CC[C@@H]1C2CC[C@]2(C)[C@@H](C3=CC(=O)OC3)CC[C@]12O", "note": "(stereo partly drawn)", "outcome": "inactive"},
      {"molecule": "C[C@H]1O[C@@H](O[C@H]2CC[C@]3(C=O)C4CC[C@]5(C)[C@@H](C6=CC(=O)OC6)CC[C@]5(O)[C@@H]4CC[C@]3(O)C2)C[C@@H](O)[C@@H]1O", "note": "(stereo partly drawn)", "outcome": "inactive"}
    ]}
  ]
}
